According to PubChem BioAssay (NCI):
The panel holds about 79,000 compounds, 15% with a hit somewhere; the sample as a whole holds those more often. Unmarked numbers belong to inactive results. Activity calls are given as the source filed them. Cut-off read from the data, not from the text of the source: active = growth inhibition above about 70%; inactive = the rest.

Assay: NCI Yeast Anticancer Drug Screen. Data for the mlh1 strain (AID 171);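 note: 0% = growth of vehicle-treated control cultures of the same strain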
Conditions: S. cerevisiae mlh1 strain growth inhibition, stronger effect = higher value
Description: Growth inhibition of yeast strains with defined genetic alterations is measured as a screen for potential anti-cancer activity. Selected strains with alterations in DNA damage repair or cell cycle control were exposed to compounds and growth inhibition was measured relative to vehicle treated controls. The strain used in this assay is mlh1

SMILES	growth inhibition (at 1.2 µM)	growth inhibition (at 3.7 µM)	growth inhibition (at 11.0 µM)	growth inhibition (at 33.0 µM)	growth inhibition (at 100.0 µM)
O=C(NCCCCNCCCNC(=O)c1cc(-c2ccccc2)nc2ccccc12)c1cc(-c2ccccc2)nc2ccccc12	0%	-1%	0%	63%	94% (active)
Clc1ccc(SC(/C=C/NNC2=NC(c3ccccc3)C(c3ccccc3)=NN2)c2ccccc2)cc1 (stereo not given)	-3%	5%	-4%	31%	84% (active)
CCN(CC)C(C)(C)C(=O)/C=C/c1ccccc1	2%	2%	3%	3%	5%
Cc1ccc(CCC2=CCCc3c2ccc2ccccc32)cc1	-3%	-4%	-4%	-1%	4%
CC1(Cl)CC(O)C2(CC1Br)C1(C)OC1C1OC1(Br)C2(C)C (stereo not given)	-19%	-22%	-18%	66%	97% (active)
O=C1NC(=O)C2C3C=CC(C3)C12 (stereo not given)	1%	12%	79% (active)	95% (active)	97% (active)
C/C(=N/NC(=S)N1CCCCCC1)c1cccc(/C(C)=N\NC(=S)N2CCCCCC2)n1	-2%	-9%	51%	76% (active)	71% (active)
N#Cc1c(N)[nH]c2ccc(Sc3ccccc3)cc12	-1%	3%	11%	96% (active)	97% (active)
